Test results: PubChem BioAssay AID1159580 (chemical genetic matrix, 2015)
Hit rate of the full screen: of about 5,500 compounds, about 2,000 (36%) were called active. Inconclusive results (about 18%) are left out. No stated cut-off is given here; in the data, active means normalized growth mostly below about 0.91 (no sharp cut-off); inconclusive means no clear call, values can overlap the other calls; inactive means mostly above about 0.92. The list shows a part of the results.

Assay: chemical genetic growth profiling, strain panel (AID 1159580);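 further: tested at 20 µM; growth read once vehicle control cultures reached saturation at 30 °C; 1 = growth at the plate median or of vehicle wells; lower values mean less growth of the strain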
Conditions: growth OD

Measured: normalized growth

CN(C)CCOC(=O)C(c1ccccc1)C1(O)CCCC1 (centres undefined)
inactive: S. cerevisiae deletion strains, locus YJR075W, strain HOC1, active compounds read low 1.01 | S. cerevisiae deletion strains, locus YKL009W, strain mrt4, active compounds read low 1.02 | S. cerevisiae deletion strains, locus YKL068W, active compounds read low 1.01 | S. cerevisiae deletion strains, locus YKL085W, strain MDH1 (second series), active compounds read low 1.04 | S. cerevisiae deletion strains, locus YKL085W, strain MDH1, active compounds read low 1.04 | S. cerevisiae deletion strains, locus YKL160W, strain elf1, active compounds read low 0.988 | S. cerevisiae deletion strains, locus YKR001C, strain vps1, active compounds read low 1.03 | S. cerevisiae deletion strains, locus YKR026C, strain gcn3, active compounds read low 0.973 | S. cerevisiae deletion strains, locus YKR091W, strain srl3, active compounds read low 0.982 | S. cerevisiae deletion strains, locus YLL001W, strain dnm1, active compounds read low 0.957 | S. cerevisiae deletion strains, locus YLL026W, active compounds read low 0.985 | S. cerevisiae deletion strains, locus YLL041C, strain sdh2, active compounds read low 0.99 | S. cerevisiae deletion strains, locus YLR027C, strain aat2, active compounds read low 0.985 | S. cerevisiae deletion strains, locus YLR039C, strain RIC1, active compounds read low 1.04 | S. cerevisiae deletion strains, locus YLR058C, strain SHM2, active compounds read low 1.01 | S. cerevisiae deletion strains, locus YLR102C, strain apc9, active compounds read low 1 | S. cerevisiae deletion strains, locus YLR113W, strain HOG1, active compounds read low 1.01 | S. cerevisiae deletion strains, locus YLR221C, strain rsa3, active compounds read low 1.03 | S. cerevisiae deletion strains, locus YLR258W, strain gsy2, active compounds read low 1.01 | S. cerevisiae deletion strains, locus YLR262C, strain YPT6 (second series), active compounds read low 0.995 | S. cerevisiae deletion strains, locus YLR262C, strain YPT6, active compounds read low 1.05 | S. cerevisiae deletion strains, locus YLR268W, strain sec22, active compounds read low 1.01 | S. cerevisiae deletion strains, locus YLR320W, strain mms22, active compounds read low 1.02 | S. cerevisiae deletion strains, locus YLR330W, strain CHS5, active compounds read low 1 | S. cerevisiae deletion strains, locus YLR342W, strain FKS1 (second series), active compounds read low 0.999 | S. cerevisiae deletion strains, locus YLR342W, strain FKS1, active compounds read low 0.958 | S. cerevisiae deletion strains, locus YLR357W, strain rsc2, active compounds read low 0.962 | S. cerevisiae deletion strains, locus YLR370C, strain arc18, active compounds read low 0.995 | S. cerevisiae deletion strains, locus YLR371W, strain rom2, active compounds read low 1.01 | S. cerevisiae deletion strains, locus YLR384C, strain iki3, active compounds read low 0.985 | S. cerevisiae deletion strains, locus YLR418C, strain cdc73, active compounds read low 1.05 | S. cerevisiae deletion strains, locus YML016C, strain PPZ1, active compounds read low 1 | S. cerevisiae deletion strains, locus YML032C, strain rad52, active compounds read low 1 | S. cerevisiae deletion strains, locus YML120C, strain ndi1, active compounds read low 0.988 | S. cerevisiae deletion strains, locus YML124C, strain tub3, active compounds read low 1.01 | S. cerevisiae deletion strains, locus YMR058W, strain fet3, active compounds read low 0.991 | S. cerevisiae deletion strains, locus YMR078C, strain ctf18, active compounds read low 1.03 | S. cerevisiae deletion strains, locus YMR125W, strain sto1, active compounds read low 0.989 | S. cerevisiae deletion strains, locus YMR129W, active compounds read low 0.986 | S. cerevisiae deletion strains, locus YMR205C, strain PFK2, active compounds read low 0.993 | S. cerevisiae deletion strains, locus YMR223W, strain ubp8, active compounds read low 1.02 | S. cerevisiae deletion strains, locus YMR231W, strain pep5, active compounds read low 0.975 | S. cerevisiae deletion strains, locus YMR307W, strain GAS1, active compounds read low 1.06 | S. cerevisiae deletion strains, locus YNL067W, strain RPL9B, active compounds read low 1.02 | S. cerevisiae deletion strains, locus YNL071W, strain lat1, active compounds read low 1.01 | S. cerevisiae deletion strains, locus YNL153C, strain GIM3, active compounds read low 1.01 | S. cerevisiae deletion strains, locus YNL183C, strain NPR1, active compounds read low 0.944 | S. cerevisiae deletion strains, locus YNL209W, strain ssb2, active compounds read low 1.02 | S. cerevisiae deletion strains, locus YNL233W, strain BNI4, active compounds read low 1.01 | S. cerevisiae deletion strains, locus YNL248C, strain rpa49, active compounds read low 1.03 | S. cerevisiae deletion strains, locus YNL250W, strain rad50, active compounds read low 1.01 | S. cerevisiae deletion strains, locus YNL271C, strain bni1, active compounds read low 1.02 | S. cerevisiae deletion strains, locus YNL298W, strain CLA4, active compounds read low 1.03 | S. cerevisiae deletion strains, locus YNL307C, strain MCK1, active compounds read low 1.02 | S. cerevisiae deletion strains, locus YNL322C, strain KRE1 (second series), active compounds read low 0.985 | S. cerevisiae deletion strains, locus YNL322C, strain KRE1, active compounds read low 0.982 | S. cerevisiae deletion strains, locus YNR049C, strain mso1, active compounds read low 0.987 | S. cerevisiae deletion strains, locus YNR052C, strain pop2, active compounds read low 1.01 | S. cerevisiae deletion strains, locus YOL006C, strain TOP1, active compounds read low 1.04 | S. cerevisiae deletion strains, locus YOL012C, strain htz1 1.15 | S. cerevisiae deletion strains, locus YOL147C, strain pex11, active compounds read low 1.01 | S. cerevisiae deletion strains, locus YOR001W, strain rrp6, active compounds read low 0.97 | S. cerevisiae deletion strains, locus YOR061W, strain CKA2, active compounds read low 1.01 | S. cerevisiae deletion strains, locus YOR069W, strain VPS5, active compounds read low 1.01 | S. cerevisiae deletion strains, locus YOR070C, strain gyp1, active compounds read low 0.997 | S. cerevisiae deletion strains, locus YOR080W, strain dia2, active compounds read low 0.981 | S. cerevisiae deletion strains, locus YOR083W, strain WHI5, active compounds read low 0.952 | S. cerevisiae deletion strains, locus YOR106W, strain vam3, active compounds read low 0.993 | S. cerevisiae deletion strains, locus YOR136W, strain idh2, active compounds read low 1.02 | S. cerevisiae deletion strains, locus YOR144C, strain elg1, active compounds read low 1.01 | S. cerevisiae deletion strains, locus YOR184W, strain ser1, active compounds read low 1.02 | S. cerevisiae deletion strains, locus YOR231W, strain MKK1, active compounds read low 0.997 | S. cerevisiae deletion strains, locus YOR265W, strain rbl2, active compounds read low 0.998 | S. cerevisiae deletion strains, locus YOR270C, strain vph1, active compounds read low 0.957 | S. cerevisiae deletion strains, locus YOR290C, strain snf2, active compounds read low 1.02 | S. cerevisiae deletion strains, locus YOR316C, strain cot1, active compounds read low 1.02 | S. cerevisiae deletion strains, locus YPL051W, strain arl3, active compounds read low 1.02 | S. cerevisiae deletion strains, locus YPL055C, strain LGE1, active compounds read low 1.01 | S. cerevisiae deletion strains, locus YPL078C, strain atp4, active compounds read low 0.961 | S. cerevisiae deletion strains, locus YPL106C, strain sse1, active compounds read low 1.01 | S. cerevisiae deletion strains, locus YPL240C, strain hsp82, active compounds read low 1.01 | S. cerevisiae deletion strains, locus YPL241C, strain CIN2, active compounds read low 0.988 | S. cerevisiae deletion strains, locus YPL256C, strain CLN2, active compounds read low 0.984 | S. cerevisiae deletion strains, locus YPR119W, strain clb2, active compounds read low 1.01 | S. cerevisiae deletion strains, locus YPR141C, strain kar3, active compounds read low 1.03 | S. cerevisiae deletion strains, locus YPR163C, strain tif3, active compounds read low 1.02 | S. cerevisiae deletion strains, locus YPR167C, strain met16, active compounds read low 1.01 | S. cerevisiae deletion strains, strain wtn01, active compounds read low 1.01 | S. cerevisiae strains, strain wild type, active compounds read low 1
